Assay outcomes deposited in PubChem by several laboratories.
H9c2 protect – cardioprotection against H2O2-induced cell death, primary screen, uHTS, H9c2 cells, ATPLite luminescence; H9c2 cardiomyocytes, H2O2 injury protection, 2 h; protection from H2O2 cell death, % at 20 µM; hit rate 0.63% among 360,000;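 active means compounds giving at least 50% protection of heart cells from peroxide-induced death in the single-dose screen, raw or plate-pattern-corrected value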
M18AAP inhibitor – PfM18AAP inhibitors, malaria aminopeptidase, primary screen, biochemical, QFRET, recombinant enzyme; M18 aspartyl aminopeptidase (Plasmodium falciparum 3D7); H-Glu-NHMec fluorogenic cleavage; inhibition, % at 7.35 µM; hit rate 1.2% among 290,000; AID 1822, 2009;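 active means inhibition above the campaign mean inhibition over all tested compounds plus 3 SD, cut at about 28% in these data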
PfGluPho inh – PfG6PD enzyme inhibitors, primary screen, biochemical, fluorescence intensity, uHTS | glucose-6-phosphate dehydrogenase-6-phosphogluconolactonase (Plasmodium falciparum 3D7) | PfGluPho enzyme, NADPH resazurin-diaphorase fluorescence | inhibition, % at 20 µM | hit rate 0.78% among 350,000;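 active means inhibition reaching at least a set limit at 20 µM in the primary screen, cut at about 59% in these data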
ALR inh – inhibitors of human ALR sulfhydryl oxidase, primary screen, biochemical, H2O2 detection, HRP-luminol luminescence, single point; purified ALR, DTT oxidation; hit rate 3.8% among 290,000; inhibition, % (test concentration not listed);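 active means mean replicate inhibition above about 79%, with every replicate also reaching it, limit read from the data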
Target sequence (P55789 whole entry, looked up): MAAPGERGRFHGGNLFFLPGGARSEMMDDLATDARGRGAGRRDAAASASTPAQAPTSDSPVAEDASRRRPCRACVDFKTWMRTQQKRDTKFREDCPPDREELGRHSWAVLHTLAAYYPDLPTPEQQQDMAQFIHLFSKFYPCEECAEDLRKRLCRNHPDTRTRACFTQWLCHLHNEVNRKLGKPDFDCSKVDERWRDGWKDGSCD
PHOSPHO1 inh – PubChem AID 1565; recombinant PHOSPHO1, absorbance phosphatase assay; inhibition, % at 13.3 µM; Phosphoethanolamine/phosphocholine phosphatase (Homo sapiens), Q8TCT1; hit rate 1.1% among 290,000; in the data active means inhibition above about 60%
Target sequence (Q8TCT1 whole entry, looked up): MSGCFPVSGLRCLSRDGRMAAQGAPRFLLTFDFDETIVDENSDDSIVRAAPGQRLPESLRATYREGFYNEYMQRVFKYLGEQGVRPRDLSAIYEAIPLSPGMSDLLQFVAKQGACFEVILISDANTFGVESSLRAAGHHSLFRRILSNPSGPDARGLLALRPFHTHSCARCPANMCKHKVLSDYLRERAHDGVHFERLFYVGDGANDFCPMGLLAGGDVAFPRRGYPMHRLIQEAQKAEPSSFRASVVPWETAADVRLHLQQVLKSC
PfG6PD confirm – PfG6PD inhibitors, hit retest, confirmation, biochemical, fluorescence intensity, single concentration; shares compounds with PfGluPho inh; recombinant PfGluPho, NADPH-diaphorase-resazurin fluorescence; inhibition, % at 20 µM; hit rate 34% among 2,400; AID 504753, 2011;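 active means inhibition of at least 50% at 20 µM in any single replicate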
Diaph ctr 10uM – diaphorase inhibitors and chemical oxidizers, confirmation, counter-screen for P. falciparum G6PD inhibitor project, biochemical, fluorescence intensity, 10 µM NADPH | shares compounds with PfGluPho inh | diaphorase-coupled resazurin reduction, NADPH 10 uM | inhibition, % at 20 µM | hit rate 39% among 820 | AID 504862, 2011;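 active means average inhibition reaching 50% or more with the compound at 20 µM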;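 further: resorufin red fluorescence formed as diaphorase reduces resazurin using NADPH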
Diaph ctr 30uM – diaphorase inhibitors and chemical oxidizers, confirmation, counter-screen for P. falciparum G6PD inhibitor project, biochemical, fluorescence intensity, 30 µM NADPH; hit rate 29% among 820; inhibition, % at 20 µM; shares compounds with PfGluPho inh; Diaphorase/resazurin coupled assay, resorufin fluorescence;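 active means inhibition averaging 50% or more, tested at 20 µM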
Of the large screens only hits and unclear results are named; the others gave an inactive call (follow-up assays come after a bar, where shown). A selection: hits, their analogues and other compounds. The true share with any hit is near 5.6%.

C=C(CN(C)C)C(=O)c1ccc(C)cc1C	PfGluPho inh 68 (no result: M18AAP inhibitor, ALR inh, PHOSPHO1 inh) | PfG6PD confirm inactive
Cc1ccc(C(=O)NCC(=O)OCc2c(F)cccc2Cl)s1	none (no result: M18AAP inhibitor, PHOSPHO1 inh)
Cc1cccc(NC(=S)NN2CCN(C)CC2)c1C	none
CCc1nnc(N/N=C/c2c(C)[nH]c3ccccc23)n1N	M18AAP inhibitor 54.2, PfGluPho inh 60.2, ALR inh 98.8 | PfG6PD confirm inactive
Nc1ccc(C(=O)OCCCc2nc3ccccc3[nH]2)cc1	none
Cc1cccc(C)c1NC(=S)NC(=O)c1ccc(Br)o1	none
CCCn1c(=N)n(CC(=O)c2ccc([N+](=O)[O-])cc2)c2ccccc21	PfGluPho inh 73 | PfG6PD confirm inactive
COc1ccc2c(c1)CC/C(=C/c1ccncc1)C2=O	none
N=c1n(CCN2CCOCC2)c2ccccc2n1CC(=O)c1cccc([N+](=O)[O-])c1	PfGluPho inh 75 | PfG6PD confirm inactive
O=C(CCCSCCCC(=O)NN=Cc1ccccc1)NN=Cc1ccccc1	PfGluPho inh 59 (no result: M18AAP inhibitor, ALR inh, PHOSPHO1 inh) | PfG6PD confirm inactive
COc1ccc([C@H]2C[C@@H](n3cc(C4CC4)nn3)[C@H](O)CN2CC2CCCCC2)cc1	none (no result: M18AAP inhibitor, ALR inh, PHOSPHO1 inh)
CCN(CC)c1ccc(NC(=O)c2ccccc2Br)cc1S(=O)(=O)Nc1ccccc1OC	PfGluPho inh 86.1 (no result: ALR inh) | PfG6PD confirm 63.6 | Diaph ctr 10uM inactive | Diaph ctr 30uM inactive
Cc1nn(-c2ccccn2)c2c1C(=O)C(Br)CC2 (stereo not given)	PfGluPho inh 89.7 (no result: ALR inh) | PfG6PD confirm inactive
CCN(CC)C(=O)CSc1nc2c(sc(=S)n2-c2ccccc2)c(=O)n1-c1ccc(OC)cc1OC	PfGluPho inh 79.5 (no result: ALR inh) | PfG6PD confirm inactive
Cc1c(Cl)c([N+](=O)[O-])nn1Cc1ccc(C(=O)N/N=C\c2ccccn2)o1	none
CCOC(=O)C1CCCN(C(=O)c2ccc3nc(-c4cccc(OC)c4)oc3c2)C1 (stereo not given)	none
Cc1ccc(Oc2nn[nH]n2)cc1	none
CCOC(=O)c1c(-c2ccc(C)o2)csc1NC(=S)NC(=O)N(C)C	none
Cc1ccccc1OCC(=O)N/N=C/c1cccc(Oc2ccc([N+](=O)[O-])cc2[N+](=O)[O-])c1	PfGluPho inh 126.6 (no result: ALR inh) | PfG6PD confirm 93.2 | Diaph ctr 10uM 86.6 | Diaph ctr 30uM 71.1
CCc1ccc(C(=O)NNC(=O)CCc2nc3ccccc3c(=O)[nH]2)cc1	none (no result: M18AAP inhibitor, ALR inh, PHOSPHO1 inh)
COc1ccc(Cl)cc1Nc1nc(Cl)nc(NCCO)n1	none (no result: M18AAP inhibitor, ALR inh, PHOSPHO1 inh)
Cc1ccc(-c2cc(-c3ccc(Cl)cc3)c(C#N)c(N)n2)o1	PfGluPho inh 96, PHOSPHO1 inh 72 | PfG6PD confirm inactive
CCN(CC)c1ccc(NC(=O)COc2ccccc2C)cc1S(=O)(=O)Nc1ccccc1OC	PfGluPho inh 60.6 | PfG6PD confirm inactive
O=C(NC(c1ccc(Cl)cc1)c1c(O)ccc2ccccc12)c1ccccc1 (stereo not given)	none
O=C(NCc1ccc(F)cc1)c1ccc(CS(=O)Cc2ccccc2Cl)o1 (stereo not given)	none
Cc1ccc(S(=O)(=O)NCC(=O)OCC(=O)c2ccc(Cl)s2)cc1	none (no result: ALR inh)
COC(=O)c1ccccc1NC1=C/C(=N\S(=O)(=O)c2ccc(C(=O)O)cc2)c2ccccc2C1=O	PfGluPho inh 96.2 (no result: ALR inh) | PfG6PD confirm 86.2 | Diaph ctr 10uM 63.7 | Diaph ctr 30uM 64.3
COC(=O)CCC(=O)OC1(C)C(=O)C2=CN(Cc3ccccc3)C(c3ccc(OC)cc3)=CC2=C(Br)C1=O (stereo not given)	PfGluPho inh 78.0 (no result: M18AAP inhibitor, ALR inh, PHOSPHO1 inh) | PfG6PD confirm inactive
CC(=O)NC(C)(c1ccccc1)c1nc(-c2cccc3cccnc23)cs1 (stereo not given)	none (no result: M18AAP inhibitor, PfGluPho inh, ALR inh, PHOSPHO1 inh)
COc1cc(/C=C2\SC(c3ccc(C)cc3)=NC2=O)ccc1O	PfGluPho inh 64.0 | PfG6PD confirm 53.8 | Diaph ctr 10uM inactive | Diaph ctr 30uM inactive
CO/N=C/c1ccc(Oc2ccc([N+](=O)[O-])cc2[N+](=O)[O-])c(OC)c1	PfGluPho inh 94 (no result: ALR inh) | PfG6PD confirm inactive
COc1cccc(C(=O)Nc2sc(C(C)C)cc2C(N)=O)c1OC	PfGluPho inh 97.7 | PfG6PD confirm inactive
O=C(Nc1sc2c(c1C(=O)O)CCCC2)c1ccc(Cl)cc1	PfGluPho inh 124 (no result: ALR inh) | PfG6PD confirm 77 | Diaph ctr 10uM 73 | Diaph ctr 30uM 72
COc1ccccc1C(=O)NCCC(=O)NCc1cccs1	none (no result: M18AAP inhibitor, PHOSPHO1 inh)
N#C/C(C(=O)Nc1ccc(Cl)cc1)=C(/S)Nc1ccccc1	M18AAP inhibitor 56.8, PfGluPho inh 95.2 | PfG6PD confirm 82.7 | Diaph ctr 10uM inactive | Diaph ctr 30uM inactive
CCc1ccc(NC(=O)CSc2ccc(-c3cccnc3)nn2)cc1	none
Cc1cccc(C(=O)Nc2scc(-c3ccc(Br)cc3)c2C(=O)O)c1	none (no result: M18AAP inhibitor, PHOSPHO1 inh)
O=C1C2CCCCN2C(=O)N1CCCN1CCN(c2ccc(F)cc2)CC1 (stereo not given)	none
Cc1ccc(NC(=O)c2cc3ccccc3o2)cc1Cl	PfGluPho inh 100 | PfG6PD confirm inactive
COc1cc(N)c2ncccc2c1OC	PfGluPho inh 70.5 (no result: M18AAP inhibitor, ALR inh, PHOSPHO1 inh) | PfG6PD confirm 73.7 | Diaph ctr 10uM inactive | Diaph ctr 30uM inactive
COc1ccc(NC(=O)CS(=O)(=O)c2cn(CC(=O)N(C(C)C)C(C)C)c3ccccc23)c(OC)c1	none
CCOC(=O)c1c(NC(=O)C(Sc2ccccc2)c2ccccc2)sc(C(=O)N(C)C)c1C (stereo not given)	PfGluPho inh 79 | PfG6PD confirm inactive
Cc1cc(=O)[nH]c(N/N=C/c2c(C)nn(-c3ccccc3)c2Cl)n1	PfGluPho inh 85.5 (no result: ALR inh) | PfG6PD confirm 77.5 | Diaph ctr 10uM inactive | Diaph ctr 30uM inactive
O=C1NC(=O)C(Cc2ccc(Cl)cc2)(c2ccccc2)N1 (stereo not given)	PfGluPho inh 68 (no result: M18AAP inhibitor, ALR inh, PHOSPHO1 inh) | PfG6PD confirm inactive
Cc1ccc(-n2nnnc2C(Cl)(Cl)c2nnnn2-c2ccc(C)cc2)cc1	PfGluPho inh 72 | PfG6PD confirm inactive
